Among the test systems are NCI-H23 lung; NCI-H226 lung; NCI-H322M lung; HOP-62 NSCLC; NCI-H460 lung; HOP-92 NSCLC; NCI-H522 lung; A549/ATCC NSCLC; 786-0 renal; COLO 205 colon.
Holding throughout (experiment): NCI-60 one-dose screen, 48 h (100 = growth as untreated, 0 = no growth, -100 = all killed)
What all share (settings): 10 µM unless noted

This is part of a sample that, as a whole, favours compounds with a hit. Of some 83,000 tested, about 20% had one in any assay.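 96-well plates, one dose, 48 hours. Percent growth reported; active if below 10.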 A number with no mark means an inactive call. Activity calls are given as the source filed them.

For the molecule `O=C1CC(c2ccc3c(c2)OCO3)c2ncn(-c3ccc(Cl)cc3)c2N1` (stereo not given), the growth is 41% in the assay with NCI-H23 lung; 69.8% in the assay on NCI-H226 lung; 51.9% in the assay with NCI-H322M lung; 60.3% with HOP-62 NSCLC; 14.3% in the assay on NCI-H460 lung; 69.7% with HOP-92 NSCLC. The growth in the assay on NCI-H522 lung is -19.2% (active); in the assay on A549/ATCC NSCLC, 48.7%; in the assay with 786-0 renal it was 38.4%; in the assay with COLO 205 colon it was 99.5%.
For `COC(=O)[C@H](Cc1ccccc1)NC(=O)[C@@H](OC)[C@@H]1Cc2cc3cc(OC4CC(OC5CC(O)C(O)C(C)O5)C(O)C(C)O4)c(C)c(O)c3c(O)c2C(=O)[C@H]1OC1CC(OC2CC(OC3CC(C)(O)C(O)C(C)O3)C(O)C(C)O2)C(O)C(C)O1` (stereo not given in full), the growth in the assay with NCI-H23 lung is -28.5% (active); in the assay with NCI-H226 lung it was -33% (active); with NCI-H322M lung, 7.54% (active); in the assay with HOP-62 NSCLC, 4.37% (active); in the assay on NCI-H460 lung, 4.92% (active); in the assay on HOP-92 NSCLC, -17.5% (active). Further, the growth in the assay with NCI-H522 lung was -30.7% (active); with A549/ATCC NSCLC it was 6.81% (active); with 786-0 renal, 0.647% (active); in the assay on COLO 205 colon, -36.7% (active).
With `CC(=O)c1cnc2ccc(-c3cc(Cl)c(O)c(Cl)c3)nc2c1NC1CCC(CN(C)C)CC1` (stereo not given), the growth with NCI-H23 lung was -54.3% [2.5 µM] (active); with NCI-H226 lung, -16.3% [2.5 µM] (active); in the assay with NCI-H322M lung, -37.7% [2.5 µM] (active); in the assay on HOP-62 NSCLC, -34.4% [2.5 µM] (active); in the assay on NCI-H460 lung, -51.8% [2.5 µM] (active); in the assay with HOP-92 NSCLC, -20.3% [2.5 µM] (active). The growth with NCI-H522 lung is -75.5% [2.5 µM] (active); in the assay with A549/ATCC NSCLC, -8.85% [2.5 µM] (active); in the assay with 786-0 renal, -48.3% [2.5 µM] (active); with COLO 205 colon, -94.2% [2.5 µM] (active).
Turning to `N#CC[C@H](C1CCCC1)n1cc(-c2ncnc3[nH]ccc23)cn1`, the growth in the assay on NCI-H23 lung is 71.5%; in the assay on NCI-H226 lung it was 33.7%; in the assay with NCI-H322M lung, 76.2%; with HOP-62 NSCLC, 45.1%; in the assay on NCI-H460 lung, 54.7%; with HOP-92 NSCLC it was 41.5%. Moreover, the growth in the assay with NCI-H522 lung is 37.9%; with A549/ATCC NSCLC it was 43.8%; in the assay on 786-0 renal it was 54.7%; in the assay with COLO 205 colon it was 37%.
Regarding `CCCCn1c(C)nc2ccc(Nc3nc(N4CCN(C)CC4)nc4nc[nH]c34)cc21`, the growth in the assay with NCI-H23 lung is 95.5%; in the assay on NCI-H226 lung it was 93%; with NCI-H322M lung it was 91.3%; in the assay on HOP-62 NSCLC, 90.9%; in the assay with NCI-H460 lung, 104%; in the assay with HOP-92 NSCLC, 64.8%. Further, the growth in the assay with NCI-H522 lung is 87.2%; with A549/ATCC NSCLC, 94.2%; with 786-0 renal, 92.8%; with COLO 205 colon it was 87.9%.
Turning to `COc1cc2c(cc1OCCCCCN1CCN(c3ncnc4ccccc34)CC1)N=CC1CCCN1C2=O` (stereo not given), the growth was 3.3% (active) with NCI-H23 lung; -58.2% (active) in the assay with NCI-H226 lung; -0.115% (active) in the assay with NCI-H322M lung; -22.4% (active) with HOP-62 NSCLC; 5.35% (active) in the assay on NCI-H460 lung; -63.8% (active) with HOP-92 NSCLC. Besides, the growth was -55.4% (active) in the assay on NCI-H522 lung, 1.13% (active) with A549/ATCC NSCLC, -9.08% (active) in the assay with 786-0 renal and -46.1% (active) in the assay on COLO 205 colon.
In the case of `Cc1cc(Nc2ncnc3ccc(NC4=NC(C)(C)CO4)cc23)ccc1Oc1ccn2ncnc2c1`, the growth in the assay with NCI-H23 lung is 35.6%; in the assay on NCI-H226 lung, 47%; with NCI-H322M lung it was 5.34% (active); in the assay on HOP-62 NSCLC, 22.3%; in the assay on NCI-H460 lung, 26.9%; in the assay with HOP-92 NSCLC, 9.05% (active). For the same molecule, the growth in the assay with NCI-H522 lung is 6.43% (active); in the assay on A549/ATCC NSCLC, 20.7%; in the assay on 786-0 renal, 29.7%; in the assay on COLO 205 colon it was -60.7% (active).
As for `CC(C)(C)C(=O)OCOP(=O)(OCOC(=O)C(C)(C)C)C1CCCN(OC(=O)c2ccccc2)C1=O` (stereo not given), the growth in the assay with NCI-H23 lung is 16.8%; with NCI-H226 lung, 34.9%; in the assay with NCI-H322M lung, 21.2%; in the assay on HOP-62 NSCLC, 22.8%; in the assay with NCI-H460 lung, 15.6%; with HOP-92 NSCLC, 29.3%. Also, the growth with NCI-H522 lung was 12.9%; with A549/ATCC NSCLC, 24.6%; in the assay on 786-0 renal, 17.8%; with COLO 205 colon, 14.3%.
On to `Nc1c(Cl)cccc1[N+](=O)[O-]`, for which the growth in the assay on NCI-H23 lung was 106%; in the assay on NCI-H226 lung it was 101%; in the assay with NCI-H322M lung it was 110%; with HOP-62 NSCLC, 98.8%; in the assay on NCI-H460 lung, 104%; in the assay on HOP-92 NSCLC, 96.6%. Also, the growth with NCI-H522 lung is 118%; with A549/ATCC NSCLC it was 101%; with 786-0 renal it was 109%; in the assay with COLO 205 colon, 114%.
On to `Nc1nc(=S)c2ncn(C3OC(COC(=O)c4ccc(Cl)cc4)C(OC(=O)c4ccc(Cl)cc4)C3OC(=O)c3ccc(Cl)cc3)c2[nH]1` (stereo not given), for which the growth in the assay with NCI-H23 lung was 91.9%; with NCI-H226 lung, 86.9%; in the assay with NCI-H322M lung, 97.8%; in the assay on HOP-62 NSCLC, 106%; in the assay on NCI-H460 lung it was 91.1%; with HOP-92 NSCLC, 82.7%. The growth in the assay with NCI-H522 lung was 86.8%; in the assay with A549/ATCC NSCLC it was 98%; in the assay with 786-0 renal, 84.4%; with COLO 205 colon it was 123%.
For the molecule `O=c1nc2c(-c3nc4ccccc4s3)n[nH]n2c2sc3c(c12)CCCC3`, the growth in the assay on NCI-H23 lung was 98.2%; in the assay with NCI-H226 lung, 90.1%; in the assay on NCI-H322M lung, 107%; with HOP-62 NSCLC, 90.5%; in the assay with NCI-H460 lung, 102%; with HOP-92 NSCLC, 90.7%. Moreover, the growth is 99.9% in the assay with NCI-H522 lung, 96.1% in the assay on A549/ATCC NSCLC, 102% in the assay on 786-0 renal and 106% in the assay on COLO 205 colon.
